Screening data from PubChem BioAssay.
TIM10 inh – TIM10 yeast growth inhibition; AID 463195; inhibition, % at 10 µM; S. cerevisiae TIM10 strain growth, BacTiter-Glo luminescence, 24 h; hit rate 1.4% among 330,000;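 active = inhibition of 40% or more at the single tested concentration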;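 also: wild-type TIM10 isogenic control strain grown at permissive 25 °C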
Beta2AR agonist – agonists of human beta-2 adrenergic receptor inducing internalization; Am2.2-beta2AR cells, FAP receptor internalization, flow cytometry; response, % (no concentration beside the values); hit rate 0.43% among 340,000; AID 504454;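 active = response above a set limit, near 3 SD of response in nonfluorescent compounds, cut at about 42% in these data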
Target sequence (P07550 whole entry, looked up): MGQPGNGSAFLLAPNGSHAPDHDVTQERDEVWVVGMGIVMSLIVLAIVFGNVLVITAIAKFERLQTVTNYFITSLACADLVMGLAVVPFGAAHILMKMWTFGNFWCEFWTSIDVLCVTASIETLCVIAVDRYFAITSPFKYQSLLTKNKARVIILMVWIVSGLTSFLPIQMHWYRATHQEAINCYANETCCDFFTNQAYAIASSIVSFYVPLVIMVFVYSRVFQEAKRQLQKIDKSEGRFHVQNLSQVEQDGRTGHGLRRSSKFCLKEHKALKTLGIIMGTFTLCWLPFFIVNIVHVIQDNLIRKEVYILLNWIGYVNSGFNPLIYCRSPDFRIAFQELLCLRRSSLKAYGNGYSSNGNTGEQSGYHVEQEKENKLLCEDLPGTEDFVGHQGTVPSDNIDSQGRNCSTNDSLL
tim23-1 inh – growth inhibitors of tim23-1 mutant yeast | hit rate 1.3% among 330,000 | S. cerevisiae tim23-1 growth, BacTiter-Glo luminescence, 24 h | AID 463212 | inhibition, % at 20 µM;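 active = growth inhibition of the mutant yeast at or above 50%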;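 also: temperature-sensitive mutant grown at 25 °C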
tim10-1 inh – inhibits growth of tim10-1 mutant yeast; S. cerevisiae tim10-1 ts strain growth, BacTiter-Glo, 24 h; inhibition, % at 20 µM; hit rate 2.2% among 330,000;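 active = inhibition of at least 40%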;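 also: mutant grown at 25 °C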
PfHsp90 set2 – inhibits growth of yeast expressing Plasmodium falciparum Hsp90. S. cerevisiae expressing PfHsp90, BacTiter-Glo ATP, 48 h; yeast lacking PDR1 and PDR3 efflux regulators. inhibition, % at 9.4 µM. hit rate 0.32% among 310,000. AID 504621;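 active = every replicate shows inhibition above about 80%, whatever the replicate mean, limit read from the data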
tim10-1 conf – confirmation of tim10-1 mutant yeast growth inhibitors | shares compounds with tim10-1 inh | S. cerevisiae tim10-1 ts strain growth, BacTiter-Glo, 24 h | inhibition, % at 20 µM | hit rate 56% among 7,400 | AID 463213;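 active = inhibition of yeast growth at or above a set limit in either of two repeat tests at 20 µM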;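 also: tim10-1 mutant grown at permissive 25 °C to find synthetic lethal compounds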
A number is an active result; i = inactive; nt = not tested or not shown. Compounds with a hit are over-represented: about 3.8% of the library has one in this group of screens.

SMILES	TIM10 inh	Beta2AR agonist	tim23-1 inh	tim10-1 inh	PfHsp90 set2	tim10-1 conf
Oc1ccccc1/C=N/Nc1nccnc1Cl	i	i	i	55	nt	i
CN(C)S(=O)(=O)c1cccc(NC(=S)NC2CCCCC2)c1	i	i	i	i	nt	nt
C[C@H]1CC[C@H]2C(=O)N3[C@H](c4cccc(N5CCCC5=O)c4)[C@@H](C)CC[C@H]3C(=O)N2[C@@H]1c1cccc(N2CCCC2=O)c1	i	nt	i	i	nt	nt
O=S(=O)(Nc1cccc2cccnc12)c1ccc(S(=O)(=O)N2CCCC2)cc1	i	i	i	50	i	39
O=C(c1cc2ccccc2oc1=O)N(Cc1cccs1)Cc1cccs1	i	i	i	42.4	i	i
CCCCOC(=O)Nc1cccc(C(=O)OCC)c1	i	i	i	46	i	i
COc1ccc(O)c(/C=N/NC(=S)NCCc2ccccc2)c1	i	i	i	i	i	nt
O=C(NCCc1ccc(F)cc1)C(=O)NCC1CCCN1S(=O)(=O)c1cccs1 (stereo not given)	i	i	i	i	i	nt
COc1ccc(CNC(=O)C[C@H]2C[C@H](C(=O)N(C(C)C)C(C)C)[C@@]3(C)c4[nH]c5cc(-c6ccco6)ccc5c4CCN3C2=O)cc1OC	i	i	i	i	i	nt
CCN(Cc1nc2ccccc2c(=O)[nH]1)C(=O)c1cc2c(s1)CCCCC2	i	i	i	i	i	nt
Nc1c(C(=O)NCc2ccc(Cl)cc2)sc2nc3c(c(C(F)(F)F)c12)CCC3	i	i	i	45.9	nt	i
COc1ccc(-n2cnc3c(N)nc(N)nc32)cc1	nt	i	nt	nt	i	nt
CCN(CC)C(=O)CCSc1nnc(-c2ccco2)o1	i	i	i	i	nt	nt
CCCCc1ccccc1NC(=S)NC1CCCC1	i	i	i	42.7	i	i
O=Cc1ccc(OC(=O)c2cc(Cl)nc3ccccc23)cc1	i	i	i	44.4	i	i
Cc1ccc(-c2nc3cnccn3c2Nc2c(C)cccc2C)o1	i	i	i	60.5	i	55.1
O=S(=O)(NCc1ccco1)c1ccc2c(c1)Cc1ccccc1-2	i	i	i	45.1	nt	34.8
O=C(CC1CCCC1)N1CCN(S(=O)(=O)c2cccc(F)c2)CC1	nt	i	nt	nt	i	nt
Cn1c(/C=N/Nc2nc3ccccc3[nH]2)nc2ccccc21	i	i	i	40.8	i	i
COc1ccc(OC)c(S(=O)(=O)N2CCN3CCCC3C2)c1 (stereo not given)	i	i	i	i	i	nt
CN(C)S(=O)(=O)c1cccc(-c2cn3ccccc3n2)c1	i	i	i	i	i	nt
O=C(c1ccc2ncsc2c1)N1CCN(c2ccccc2Cl)CC1	i	i	i	48.9	i	37.8
S=c1[nH]c(-c2ccc(Cl)cc2)cs1	i	i	i	47.7	i	i
Cc1ccc(C(=O)Nc2ncc([N+](=O)[O-])s2)cc1	nt	i	nt	nt	i	nt
CC(C)n1c(O)c(N=NC(=O)C2COc3ccccc3O2)c2ccccc21 (stereo not given)	i	i	i	48	i	i
SMILES	TIM10 inh	Beta2AR agonist	tim23-1 inh	tim10-1 inh	PfHsp90 set2	tim10-1 conf
Cc1cc(C)c(C(=O)NC2CC(C)(C)Cc3c2cnn3-c2ccccc2)o1 (stereo not given)	i	i	i	45	i	i
CCOc1ccccc1NC(=O)/C=C/C(N)=O	i	i	i	40.4	i	33.5
CC(Sc1nnc(C2CC2)n1-c1ccccc1)C(=O)N1CCCC1 (stereo not given)	i	i	i	i	i	nt
COc1ccc(NC(=O)CN(C)C(=O)c2c(-c3c(F)cccc3Cl)noc2C)cc1	i	i	i	i	i	nt
CCc1ccc2c(CN3CCN(S(=O)(=O)c4ccccc4F)CC3)cc(=O)oc2c1	i	i	i	i	i	nt
Cc1n[nH]c(C)c1S(=O)(=O)N(C)Cc1ccco1	i	i	i	i	i	nt
COc1ccc(C(=O)O/N=C(\C)c2ccccc2)cc1	i	nt	i	i	i	nt
O=C(c1cc(COc2ccc(F)cc2Cl)on1)N1CCCCC1c1cccnc1 (stereo not given)	i	i	i	i	i	nt
Clc1ccc(OCCOCCNCc2ccccc2)cc1Cl	i	i	i	i	i	nt
CCOCC(=O)Nc1ccc([N+](=O)[O-])cc1OC	i	i	i	i	i	nt
CSC1=NC(C)(C)C=C(/C=C/c2c(Cl)cccc2Cl)N1	i	i	i	44.1	i	i
Cn1c(NCCCO)nc2c(c1=O)C1(CCCCC1)Cc1ccccc1-2	i	i	i	54.1	i	38.1
N#CC(C(=O)Nc1ccc(Cl)c(Cl)c1)=C1Nc2ccccc2N1	i	i	i	44.9	i	i
C=CCn1cc(C(=O)OCC)c(=O)c2cc(F)c(F)cc21	i	i	i	i	nt	nt
COC(=O)CS(=O)(=O)c1nnc([C@H](Cc2ccccc2)NC(=O)OC(C)(C)C)o1	i	i	i	43.7	i	37.7
COc1cc2c(cc1NC(=O)CSc1nc3ccccc3[nH]1)oc1ccccc12	i	i	i	41	i	i
COCCNC(=S)N/N=C(\C)c1ccc(Cl)c(Cl)c1Cl	i	i	i	i	i	nt
Cc1ccc(C(=O)Oc2ccc(Cl)c3cccnc23)cc1[N+](=O)[O-]	i	i	i	40.6	i	i
CC(C)=NOC(=O)c1ccc(-c2ccccc2)cc1	i	i	i	54.4	i	41.5
CC(=O)c1ccc(NC(=O)CSc2nc(=O)n3cccc(C)c3n2)cc1	i	i	i	i	i	nt
Cc1nc(NCCCN2CCOCC2)c2cnn(-c3ccccc3)c2n1	nt	i	nt	nt	i	nt
C=CCn1c(=O)c2ccccc2n2c(SC(C)C(N)=O)nnc12 (stereo not given)	i	i	i	i	i	nt
CCOC(=O)C1=NNC(C(=O)c2ccc(Cl)cc2)C1c1ccc(OC)cc1 (stereo not given)	i	i	i	i	i	nt
COC(=O)c1cc(S(=O)(=O)N(C)C2CCCCC2)c[nH]1	i	i	i	i	i	nt
CC(C)c1cccc(C(C)C)c1NC(=O)CNCc1ccccc1F	i	i	i	47.0	i	i
SMILES	TIM10 inh	Beta2AR agonist	tim23-1 inh	tim10-1 inh	PfHsp90 set2	tim10-1 conf
Cc1c(N)cc(S(=O)(=O)O)cc1NC(=O)c1cccc([N+](=O)[O-])c1	nt	i	nt	nt	i	nt
CN(C)S(=O)(=O)c1cccc(NC(=S)NN=C(Cc2ccccc2)Cc2ccccc2)c1	i	i	i	44	i	i
Cc1ccc(OC(=O)c2cccc([N+](=O)[O-])c2)c(-n2nc3ccccc3n2)c1	i	i	i	i	i	nt
O=C(CCSC1=NCCCN1)c1ccc(F)cc1	nt	i	nt	nt	i	nt
CCOC(=O)Nc1nc(-c2ccccc2)c(C(=O)c2ccccc2)s1	i	i	i	40.2	i	i
CCn1c(SCc2c(F)cccc2Cl)nnc1-c1ccco1	i	i	i	49	i	41
